The record followed here is PubChem BioAssay.

Calls of active or inactive are those of the source. How the calls were made is not given here.

The test relates to Aerobactin synthetase IucA (Klebsiella pneumoniae hvKP1). Description: IucA enzyme inhibition, primary screen, biochemical, Spectrum library (AID 1346200).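 Further: 100% = wells without compound and 0% = wells lacking enzyme.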 The settings on record: malachite green pyrophosphate, A620, at 8 µM, hits give low values.
For `Cn1c(=O)c2c(ncn2CC(O)CO)n(C)c1=O` (stereo not drawn), the activity remaining is 104% (inactive). The result for `Cn1nnnc1SCC1=C(C(=O)O)N2C(=O)C(NC(=O)C(OC=O)c3ccccc3)C2SC1` (stereo not drawn) reads 118% (inactive); that for `CC(=O)[C@H]1CCC2C3CC=C4C[C@@H](OC(=O)CCC(=O)O)CC[C@]4(C)C3CC[C@@]21C` (stereo partly drawn), 117% (inactive); that for `C/C1=C\CCC(=O)C2CC(C)(C)C2CC1` (stereo not drawn), 105% (inactive). As for `CCN(CC)CCOC(=O)C(c1ccccc1)C1CCCCC1` (stereo not drawn), the figure is 111% (inactive); as for `CC1(C)CC[C@@]2(C(=O)O)C(C1)C1=CCC3[C@@]4(C)CC[C@H](O)C(C)(C)C4CC[C@@]3(C)[C@]1(C)C[C@@H]2O` (stereo partly drawn), 99.8% (inactive).

In the case of `CNc1ccccc1C(=O)N1CCc2c([nH]c3ccccc23)C1=O`, the activity remaining was 106% (inactive).

`COC(=O)c1c(OC)cc2c(c1C)Oc1c(Cl)c(OC(C)=O)c(Cl)c(C)c1C(=O)O2`: the activity remaining is 98.6% (inactive). Turning to `CC1=C(/C=C/C(C)=C/C=C/C(C)=C/CO)C(C)(C)CCC1`, the activity remaining was 105% (inactive).

`C#C[C@]1(O)CCC2C3CCc4cc(OC)ccc4C3CC[C@@]21C` (stereo partly drawn): the activity remaining is 116% (inactive).

Consider `CC(=O)O[C@@H]1CC2C(C)(C)[C@H](O)C[C@H](O)[C@]2(C)C2CC[C@@]3(C)C(=CC(=O)O[C@H]3c3ccoc3)[C@@]21C` (stereo partly drawn), for which the activity remaining was 102% (inactive). With `Nc1ccc(S(=O)(=O)Nc2cnc3ccccc3n2)cc1`, the activity remaining was 123% (inactive). As for `C=C[C@@]1(C)CC(=O)[C@@]2(O)[C@](C)(O1)[C@@H](OC(C)=O)[C@@H](O)C1C(C)(C)CC[C@H](O)[C@@]12C` (stereo partly drawn), the figure is 82.4% (inactive).
